The results in this text go back to PubChem BioAssay.

Assay [1] relates to Human papillomavirus type 1a protein E7 (residues 44-93). In words: HPV1a E7 fragment binders on microarrays, primary screen, biochemical, small-molecule microarray, residues 44-93, 635 nm fluorescence (AID 1108).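 Also: E7 fragment applied at 1 µg/mL in TBST for 1 h at 4 C; score combines spot fluorescence with its signal to noise ratio.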 The note with it: small-molecule microarray binding, fluorescence 635 nm; higher = more signal.
Assay [2] is described as follows: modulators of HCV replicon luciferase signal, primary screen, HCV replication inhibitor project, Huh7 cells, luciferase reporter (AID 1109).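 Also: huh7 hepatoma cells harbouring a luciferase neomycin HCV replicon reporter; luciferase luminescence as measure of HCV replicon replication; test concentration not given here.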 As to conditions: 48 h, higher = more signal.
The target in assay [3] is Left-right determination factor 2 (Homo sapiens) (UniProt O00292). The experiment in a line: LEFTY2 binders on small-molecule microarrays, primary screen, biochemical, small-molecule microarray, 635 nm fluorescence scan (AID 1110). As to conditions: LEFTY2 binding, higher = more signal.
Sequence of Left-right determination factor 2 (Homo sapiens) (O00292 whole entry, looked up): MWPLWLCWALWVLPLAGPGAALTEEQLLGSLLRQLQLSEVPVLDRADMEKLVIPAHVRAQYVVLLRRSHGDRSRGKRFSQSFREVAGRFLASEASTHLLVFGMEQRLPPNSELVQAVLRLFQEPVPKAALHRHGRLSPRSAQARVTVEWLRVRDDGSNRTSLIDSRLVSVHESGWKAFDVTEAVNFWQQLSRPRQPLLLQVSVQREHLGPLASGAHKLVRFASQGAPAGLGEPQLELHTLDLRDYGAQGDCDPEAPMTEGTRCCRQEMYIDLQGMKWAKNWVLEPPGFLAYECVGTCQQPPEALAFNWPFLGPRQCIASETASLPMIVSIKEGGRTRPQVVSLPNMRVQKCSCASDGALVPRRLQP
The target in assay [4] is Calmodulin-1 (Homo sapiens) (UniProt P0DP23). In words: CALM1 binders on microarrays, EGTA buffer, profiling panel, biochemical, small-molecule microarray, Cy5-labelled CALM1 (AID 1111).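 Also: labelled calmodulin applied in Tris saline Tween buffer holding calcium plus EGTA and DTT.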 The note with it: Cy5-CALM1 binding fluorescence, higher = more signal.
The target is the same in assay [5]. The experiment in a line: calcium-bound CALM1 binders on microarrays, profiling panel, artefact control for SMM control-protein annotation, biochemical, small-molecule microarray, Cy5-labelled CALM1, plus calcium (AID 1112).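 Also: score merges spot fluorescence with signal to noise from triplicate slides.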 As to conditions: Cy5-CALM1 binding fluorescence, higher = more signal.
A short description of assay [6]: small-molecule microarray binders of probe aWnt5a, primary screen, biochemical, biotinylated probe, 635/667 nm fluorescence (AID 1113).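 Also: score merges 667 nm fluorescence intensity with signal-to-noise per printed feature.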 As to conditions: higher = more signal.
A short description of assay [7]: small-molecule microarray binders of probe aShh, primary screen, biochemical, biotinylated probe, 635/667 nm fluorescence (AID 1114).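 Also: probe is biotin-labelled aShh protein from a stem cell growth factor screen; measures binding of labelled protein to compounds printed on the slide; score merges feature fluorescence at 667 nm with signal-to-noise.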 As to conditions: higher = more signal.
A short description of assay [8]: small-molecule microarray binders of probe aNog, primary screen, biochemical, biotinylated probe, 635/667 nm fluorescence (AID 1115).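 Also: probe is biotinylated aNog protein used at 0.15 µg/mL for 1 h at 4 C; z-score combines 667 nm fluorescence of each spot with its signal to noise.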 The note with it: higher = more signal.
Assay [9] addresses Torsin-1A-interacting protein 1 (Homo sapiens) (UniProt Q5JTV8). The experiment in a line: LAP1 binders from COS7 cell lysate, primary screen, small-molecule microarray, 635/667 nm fluorescence (AID 1116). As to conditions: COS7-hLAP1 lysate binding, 635 nm fluorescence, higher = more signal.
For assay [10], the target named is Alpha-bungarotoxin (Bungarus multicinctus) (UniProt P60615). The experiment in a line: alpha-bungarotoxin binders on microarray, profiling panel, artefact control for SMM control protein annotation, biochemical, small-molecule microarray, Alexa647 label, 635/667 nm fluorescence (AID 1117). As to conditions: alpha-BTX-A647 binding fluorescence, higher = more signal.
Sequence of Alpha-bungarotoxin (Bungarus multicinctus) (P60615 whole entry, looked up): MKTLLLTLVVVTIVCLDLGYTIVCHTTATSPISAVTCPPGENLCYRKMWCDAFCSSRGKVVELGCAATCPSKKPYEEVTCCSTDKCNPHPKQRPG

Sequence of Torsin-1A-interacting protein 1 (Homo sapiens) (Q5JTV8 whole entry, looked up): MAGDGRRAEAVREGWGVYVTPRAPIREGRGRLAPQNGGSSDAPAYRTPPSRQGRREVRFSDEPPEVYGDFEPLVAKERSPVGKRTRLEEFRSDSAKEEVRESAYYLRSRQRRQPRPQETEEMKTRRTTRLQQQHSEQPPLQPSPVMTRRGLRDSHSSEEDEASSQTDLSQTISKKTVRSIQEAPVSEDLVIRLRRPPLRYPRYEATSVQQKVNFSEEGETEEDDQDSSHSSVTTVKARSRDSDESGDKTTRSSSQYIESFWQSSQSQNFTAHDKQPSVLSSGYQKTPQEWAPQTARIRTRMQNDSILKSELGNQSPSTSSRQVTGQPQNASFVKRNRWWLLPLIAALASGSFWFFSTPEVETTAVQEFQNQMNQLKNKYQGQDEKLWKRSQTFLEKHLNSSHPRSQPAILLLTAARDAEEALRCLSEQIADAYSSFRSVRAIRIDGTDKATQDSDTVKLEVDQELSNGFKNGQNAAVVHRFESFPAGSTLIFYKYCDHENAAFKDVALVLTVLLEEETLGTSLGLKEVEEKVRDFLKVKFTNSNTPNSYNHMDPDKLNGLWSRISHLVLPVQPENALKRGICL

As for `COC(=O)[C@@]1(Cc2ccc(F)cc2)[C@H]2c3cc(C(=O)N(C)C)n(CCN4CCOCC4)c3C[C@H]2CN1C(=O)c1ccccc1`, the composite z-score in [1] is 0.357; in assay [3], 0.134; in assay [4], 0.639; in assay [5], -0.125; in assay [6] it was 0.974; in [7] it was 0.275. The composite z-score in assay [8] was 0.932; in assay [9], 0.868; in assay [10] it was 0.0194. In addition, in assay [2], the z-score stood at 0.349.
As to `CN(C)CCCCNC(=O)[C@H]1C[C@H]2C(=O)NCC(=O)N2[C@H]1c1cccc(OCCO)c1`, the composite z-score was -0.433 in assay [1]; -0.443 in assay [3]; 0.0097 in assay [4]; 0.706 in assay [5]; -0.0685 in assay [6]; -0.285 in [7]. Besides, the composite z-score in assay [8] was -0.437; in assay [9] it was 0.668; in assay [10] it was -0.115. Further, in assay [2], the z-score is 0.195.
For the molecule `CC(C)C[C@@H]1NC(=O)[C@@H]2C[C@H](C(=O)O)[C@H](c3ccc(O)cc3)N2C1=O`, the composite z-score is 0.309 in assay [1]; 0.695 in [3]; 1.31 in assay [4]; 0.192 in assay [5]; -0.0512 in assay [6]; 0.0611 in assay [7]. The composite z-score was 0.116 in assay [8], 1.22 in assay [9] and 1.64 in assay [10]. Also, the z-score in assay [2] was -0.836.
Turning to `C=CCC(OC(C)=O)[C@@H]1[C@@H](N(Cc2ccc(-c3cccc(C(F)(F)F)c3)o2)C(=O)Cc2ccc(F)cc2)c2cc(OCCCO)ccc2N1C(=O)c1ccc2ccccc2c1` (stereo not given in full), the composite z-score in assay [1] is -1.18; in assay [3], -0.72; in assay [4], -0.681; in [5] it was -0.214; in assay [6] it was -0.0548; in [7], -0.221. The composite z-score in assay [8] was -0.624; in [9], 0.0175; in assay [10] it was -0.318. In addition, the z-score in assay [2] was -0.735.
On to `COCC(=C=CC[C@@H](O)c1cccc(OCCO)c1)C[C@@H](O)COCc1ccccc1`, for which the composite z-score in assay [1] is 0.276; in [3], -0.0586; in assay [4] it was 1.8; in [5], 1.35; in [6] it was 0.284; in [7], 0.0633. In addition, the figures for the composite z-score in assay [8], in assay [9] and in [10] were -0.215, 3.66 and 0.116, respectively. In addition, in assay [2], the z-score is -0.81.
Consider `COCCOC(=O)N1C(=O)[C@@]2(c3cc(C#CC4=CCCCC4)ccc31)[C@H](C(=O)N1CCc3cc(OC)c(OC)cc3C1)[C@H]1C(=O)O[C@H](c3ccccc3)[C@H](c3ccccc3)N1[C@@H]2c1ccc(O)cc1`, for which the composite z-score in assay [1] worked out at 1.42; in assay [3], 0.761; in [4], 1.74; in assay [5], 0.673; in assay [6] it was 0.18; in assay [7], 0.482. Also, the composite z-score was 0.707 in assay [8], 1.34 in assay [9] and 0.967 in [10]. Besides, the z-score in [2] was -0.934.
`O=C1O[C@@H](c2ccccc2)[C@@H](c2ccccc2)N2[C@@H](c3ccc(O)cc3)[C@]3(C(=O)Nc4ccc(C#CC5=CCCCC5)cc43)[C@@H](C(=O)N3CCCCCCC3)[C@H]12`: the composite z-score in [1] is 1.38; in assay [3] it was 0.455; in assay [4] it was 1.61; in assay [5] it was 0.485; in assay [6], 0.654; in assay [7], 2.04. Further, the composite z-score in assay [8] was found to be 2.52; in assay [9] it was 3.16; in assay [10], 2.25. Moreover, the z-score in assay [2] was -1.46.
Consider `CCCCN1CC=CC23O[C@@H]4C=CCOC(=O)[C@@H]4[C@H]2C(=O)N(CCO)[C@@H]3C1=O` (stereo not given in full), for which the composite z-score is -0.718 in [1]; -2.32 in [3]; -0.483 in [4]; 0.856 in [5]; -0.119 in [6]; 0.0893 in assay [7]. Further, the values for the composite z-score in assay [8], in assay [9] and in assay [10] were 0.643, -0.401 and -1.48, respectively. This molecule also gave a z-score in assay [2] of 0.407.
Take `COC(=O)[C@@]1(Cc2ccc(F)cc2)[C@H]2c3cc(C(=O)N4CCCC4)n(CCO)c3C[C@H]2CN1C(=O)c1ccccc1`: the composite z-score in [1] was 0.0213; in [3], -0.83; in assay [4] it was -0.07; in assay [5], 0.723; in assay [6], 0.229; in assay [7], 0.381. For the same molecule, the composite z-score in assay [8] was -0.662; in assay [9], 0.956; in assay [10], -0.063. Besides, the z-score in assay [2] is -1.
Consider `CCc1cccc(NC(=O)O[C@H]2[C@H](OC(=O)Nc3ccc4c(c3)OCO4)[C@H](OC(=O)Nc3ccc4c(c3)OCO4)[C@@H](OC)O[C@@H]2CO)c1`, for which the composite z-score is 1.47 in assay [1]; -0.263 in assay [3]; 0.949 in assay [4]; -0.943 in [5]; -0.0087 in assay [6]; 0.131 in assay [7]. The figures for the composite z-score in assay [8], in assay [9] and in assay [10] were -0.312, 0.154 and 1.18, respectively. In [2], the z-score was -0.548.
In the case of `CCCCC(=C=CC[C@@H](O)c1cccc(OCCO)c1)C[C@@H](O)COCc1ccccc1`, the composite z-score in assay [1] is -0.622; in [3], -0.0756; in assay [4], -0.613; in assay [5], -0.285; in assay [6] it was -0.096; in assay [7] it was -0.0709. In addition, the composite z-score was -0.219 in [8], 0.546 in assay [9] and 1.35 in assay [10]. In addition, the z-score in assay [2] was -1.78.
Turning to `O=C1NC(=O)C2C1C=CC(C(O)c1cccc(O)c1)N2Nc1ccc(Cl)cc1Cl` (stereo not given), the composite z-score in assay [1] is -0.429; in [3], -0.715; in [4], 0.741; in assay [5], 0.675; in assay [6] it was -0.104; in assay [7] it was -0.212. Besides, the composite z-score in [8] is -0.237; in assay [9] it was -0.369; in [10] it was 0.369. Also, the z-score in [2] was -0.591.
On to `O=C1O[C@H](c2ccccc2)[C@H](c2ccccc2)N2[C@H]1[C@@H](C(=O)N1CCN(c3ncccn3)CC1)[C@]1(C(=O)Nc3ccccc31)[C@H]2c1ccc(O)cc1`, for which the composite z-score was 1.43 in [1]; -0.412 in assay [3]; 1.28 in assay [4]; 0.618 in assay [5]; -0.0643 in assay [6]; -0.119 in assay [7]. Moreover, the composite z-score in assay [8] was 0.265; in [9], -0.15; in [10], 0.593. Besides, the z-score in assay [2] is -1.9.
With `[N-]=[N+]=NCc1ccccc1C[C@@]1(C(=O)O)N=C(c2ccc(OCCCO)cc2)O[C@@H]1c1ccccc1CN=[N+]=[N-]`, the composite z-score in assay [1] is 1.39; in assay [3], 0.219; in assay [4] it was 0.973; in assay [5], -0.0107; in assay [6], 0.0676; in assay [7] it was 0.0121. For the same molecule, the composite z-score is -0.56 in assay [8], 0.74 in [9] and 1.27 in assay [10]. The z-score in assay [2] is -1.84.
With `[N-]=[N+]=NCc1ccccc1[C@@H]1OC(c2ccc(OCCCO)cc2)=N[C@]1(Cc1ccccc1)C(=O)NCc1ccccc1`, the composite z-score in [1] was determined as 1.28; in assay [3], 0.0086; in [4], 1.87; in [5] it was 0.237; in [6], 0.0495; in assay [7], 0.0181. Also, the composite z-score in [8] is -0.489; in assay [9], 1.12; in assay [10], 0.688. For the same molecule, the z-score in assay [2] is -2.34.
On to `C[C@]1(C(=O)NCC(F)(F)F)c2ccccc2C(=O)N(Cc2ccc(OC(F)(F)F)cc2)[C@H]1c1ccc(CO)cc1`, for which the composite z-score in assay [1] was 0.26; in assay [3], -0.143; in assay [4], -0.0779; in assay [5] it was -0.373; in assay [6] it was -0.154; in [7] it was -0.0626. The composite z-score in [8] was -0.519; in [9], -0.115; in assay [10] it was 0.25. For the same molecule, the z-score in [2] was -1.11.
Turning to `CC(C)C[C@@H]1NC(=O)[C@H]2C[C@@H](C(=O)NCCCCCCNC(=O)CS)[C@@H](c3ccc(O)cc3)N2C1=O`, the composite z-score in assay [1] was 1.4; in assay [3] it was 0.719; in assay [4], 1.56; in assay [5], 0.858; in assay [6] it was -0.0718; in assay [7], -0.0362. Moreover, the composite z-score in assay [8] was -0.164; in assay [9], 1.47; in assay [10], -0.827. Further, in assay [2], the z-score was -1.13.
